Measurements as given in the supplement of paper PMC6555819.

Experiments:
Test in all cases: PBM binding z-score (relative to random genomic background probes); higher = stronger binding; sequences stand for … in GC…GCGATTGACAGCGTAGAATGAAGG
[1] = test system: FXR:RXRa (NR concentration 270 nM, RXRa partner concentration 90 nM)
Procedure, shortened: (§1)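 On custom Agilent 4×180K arrays, double-stranded probes with 34-nt variable regions carried direct-repeat seeds, single-nucleotide variants, half-site ablations or random human genomic background. Ligand-free nuclear receptor dimers were applied for 1 h, and binding was read with antibodies against each partner (one per run). Binding z-scores come from regression-normalized fluorescence, with the random background probes as reference.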

[2] = test system: LXRa:RXRa (NR concentration 270 nM, RXRa partner concentration 90 nM)
Procedure, shortened: as §1

[3] = test system: LXRa homodimer (NR concentration 270 nM)
Procedure, shortened: as §1

[4] = test system: LXRb:RXRa (NR concentration 270 nM, RXRa partner concentration 90 nM)
Procedure, shortened: as §1

[5] = test system: LXRb homodimer (NR concentration 270 nM)
Procedure, shortened: as §1

[6] = test system: PPARa:RXRa (NR concentration 270 nM, RXRa partner concentration 90 nM)
Procedure, shortened: as §1

[7] = test system: PPARg:RXRa (NR concentration 180 nM, RXRa partner concentration 90 nM)
Procedure, shortened: as §1

[8] = test system: PPARg:RXRa 270nM:90nM, anti-RXR (NR concentration 270 nM, RXRa partner concentration 90 nM)
Procedure, shortened: as §1

[9] = test system: PPARg:RXRa 30nM:10nM, anti-RXR (NR concentration 30 nM, RXRa partner concentration 10 nM)
Procedure, shortened: as §1

[10] = test system: PPARg:RXRa 90nM:30nM, anti-RXR (NR concentration 90 nM, RXRa partner concentration 30 nM)
Procedure, shortened: as §1

[11] = test system: PPARg:RXRa DBDmut IVT, anti-RXR (DBD mutation: RXRa K156A/R161A, NR concentration 270 nM, RXRa partner concentration 90 nM)
Procedure, shortened: as §1

[12] = test system: PPARg:RXRa IVT, anti-PPARg (NR concentration 270 nM, RXRa partner concentration 90 nM)
Procedure, shortened: as §1

[13] = test system: PPARg DBDmut:RXRa IVT, anti-PPARg (DBD mutation: PPARg1 K132A/R137A, NR concentration 270 nM, RXRa partner concentration 90 nM)
Procedure, shortened: as §1

[14] = test system: PPARg DBDmut IVT, anti-PPARg (DBD mutation: PPARg1 K132A/R137A, NR concentration 270 nM)
Procedure, shortened: as §1

[15] = test system: PPARg homodimer (NR concentration 180 nM)
Procedure, shortened: as §1

[16] = test system: PXR:RXRa (NR concentration 270 nM, RXRa partner concentration 90 nM)
Procedure, shortened: as §1

[17] = test system: PXR homodimer (NR concentration 270 nM)
Procedure, shortened: as §1

[18] = test system: RARa:RXR (NR concentration 270 nM, RXRa partner concentration 90 nM)
Procedure, shortened: as §1

[19] = test system: RARa homodimer (NR concentration 270 nM)
Procedure, shortened: as §1

[20] = test system: RARb:RXRa (NR concentration 270 nM, RXRa partner concentration 90 nM)
Procedure, shortened: as §1

Row | Sequence | PBM binding z-score [1] | PBM binding z-score [2] | PBM binding z-score [3] | PBM binding z-score [4] | PBM binding z-score [5] | PBM binding z-score [6] | PBM binding z-score [7] | PBM binding z-score [8] | PBM binding z-score [9] | PBM binding z-score [10] | PBM binding z-score [11] | PBM binding z-score [12] | PBM binding z-score [13] | PBM binding z-score [14] | PBM binding z-score [15] | PBM binding z-score [16] | PBM binding z-score [17] | PBM binding z-score [18] | PBM binding z-score [19] | PBM binding z-score [20]
1 | CGTCAAAGTTCAAGGAAACGTAACAGAAAGCAGC | 5.45 | 5.15 | 1.92 | 2.97 | 0.958 | 4.11 | 3.58 | 4.4 | 1.69 | 3.29 | 0.0711 | 1.12 | 0.307 | 1.1 | 1.84 | 3.45 | 1.73 | 2.73 | 1.33 | 5
2 | ATATGTAGCTTACATCCGGGTCATTCAGGCTATG | 1.18 | 1.36 | 0.618 | 1.73 | 0.372 | 2.39 | 0.959 | 0.733 | 0.448 | 0.268 | 0.48 | 1.48 | 1.08 | 0.976 | 0.783 | 2.42 | 1.38 | 2.54 | 0.0612 | 1.31
3 | CAAACTAGGTCACAGAGGTCTAAGTCCGTGCGTA | 4.42 | 3.56 | 0.555 | 2.13 | 0.273 | 5.17 | 8.49 | 6.93 | 5.19 | 6.98 | 8.53 | 8.91 | 1.68 | 1.67 | 0.929 | 2.54 | 0.546 | 2.8 | 0.421 | 4.13
4 | CGAACTATGTCATCCAGGACAGTGAATACATTGA | 0.102 | -0.0297 | 0.258 | 0.236 | 0.0323 | 1.01 | 1.11 | 1.06 | 0.663 | 0.773 | 3.74 | 2.94 | 1.29 | 1.1 | 0.502 | 0.317 | -0.051 | 0.733 | 0.52 | 0.805
5 | CAAACTAGTTCACGAAAGGTCAAAGTCGAATGAC | 6.34 | 7.45 | 7.18 | 6.48 | 2.77 | 5.65 | 4.37 | 5.37 | 2.24 | 4.32 | 2.5 | 3.57 | 1.49 | 0.645 | 5.52 | 6.88 | 5.53 | 7 | 3.03 | 4.89
6 | TAGCCTACGTCATTGGGCCAGTATAGTACGCATC | -0.593 | -0.86 | -0.485 | -0.66 | -0.257 | -0.37 | 0.495 | -0.589 | -0.293 | -0.205 | -0.24 | 0.164 | -0.121 | -0.0205 | -0.852 | -0.757 | -0.796 | -0.734 | -0.851 | -0.413
7 | GATACAGGGTCAGCGAGAGGCCAGAGTATGGAAA | 5.07 | 3.15 | -0.446 | 2.63 | -1.12 | 5.05 | 4.14 | 3.78 | 1.07 | 2.38 | 1.16 | 2.78 | -0.0146 | -0.645 | 2.81 | 3.7 | 0.293 | 4.49 | 0.19 | 4.26
8 | ACAGACAGGTGAGTCAAGGTAACTCAGCTGGACG | 1.06 | -0.203 | -0.155 | -0.37 | -0.551 | 0.333 | 0.647 | -0.164 | -0.257 | -0.347 | 0.393 | 0.646 | -0.696 | -0.663 | -0.248 | 0.238 | -0.645 | 0.569 | -0.253 | 0.669
9 | AGAACTAGGGCACGCTGAGTTGATAGCAGAGTAG | -0.159 | -0.0416 | -0.762 | -0.394 | -0.896 | 3.01 | 5.21 | 4.47 | 1.85 | 3.37 | 8.03 | 7.98 | 3.17 | 2.05 | 0.0464 | 0.214 | -0.312 | -0.11 | -0.599 | 1.58
10 | AGTCAAAGTGCAGGACGAGGTAACGTAAAGCACG | -0.105 | -0.155 | -0.419 | -0.641 | -0.89 | 0.169 | 1.06 | 1.03 | 0.301 | 0.389 | -0.506 | 0.274 | -0.356 | -0.388 | -0.0962 | -0.156 | -0.256 | 0.784 | -0.657 | 1.15
11 | AGTCAAAGTACACTAGGTAACGTAAGATTCAGCT | -0.108 | -0.26 | -0.164 | -0.273 | 0.0714 | 0.196 | 1.13 | 0.666 | 0.149 | 0.295 | 1.45 | 2.33 | 0.868 | 0.545 | -0.165 | -0.253 | -0.00521 | -0.109 | 0.688 | 0.988
12 | GCTAGTTGGTCAATAAAAGGTCACACACCGGTCG | 3.63 | 5.13 | 6.33 | 4.53 | 0.973 | 4.39 | 2.18 | 3.93 | 1.16 | 2.9 | 1.64 | 3.07 | 0.532 | 0.266 | 4.72 | 5.3 | 1.4 | 5.89 | 3.47 | 4.33
13 | GCAGACAGGTGAAATGCAGGTAACTCAGGGTGGC | -0.157 | 0.0887 | -0.625 | -0.157 | -0.898 | 1.23 | 0.71 | 0.196 | -0.445 | 0.00263 | 1.43 | 1.14 | -0.233 | -1.24 | -0.0768 | -0.249 | 0.00173 | 0.324 | -0.661 | 0.683
14 | CCTTACGGGTCACTGACAGGTTATAACATTTGGA | 5.58 | 4.49 | 0.519 | 3.76 | 0.0468 | 5.18 | 4.66 | 4.61 | 1.74 | 3.38 | 3.56 | 3.86 | 0.537 | 0.266 | 2.85 | 3.67 | 0.294 | 4.67 | 1.52 | 3.9
